The values below come from article PMC3315485, “Probing the Informational and Regulatory Plasticity of a Transcription Factor DNA–Binding Domain”.

The test has as its target T1, MarA TRR (Escherichia coli, UniProt P0ACH5 1-127, W40T;Q43R).
T1 sequence: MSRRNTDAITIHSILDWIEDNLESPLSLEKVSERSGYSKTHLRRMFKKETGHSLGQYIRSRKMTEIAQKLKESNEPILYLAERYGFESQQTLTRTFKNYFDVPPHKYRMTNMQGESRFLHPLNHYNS
Description: MITOMI; MITOMI, 295 K (22 C); buffer, salt and pH not stated in the material; high values mean tight binding. The settings on record: protein: ivt; label: fluorescent; dsDNA, one strand shown. The method in brief:
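MarA protein variants were made by in vitro transcription and translation with the RTS E. coli HY kit and fluorescently labelled by adding tRNA-lys-bodipy-fl. Each was tested by MITOMI against 64 synthesized variants of the mar binding site, with protein and DNA fluorescence read on Genepix at 295K. Association constants were measured by MITOMI, and each site's value is expressed relative to the highest-affinity site for that protein variant.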
Consider ATGCCTCGTTTTGCTAAAT, for which the binding signal is 0.474 Ka relative to the best site of the variant.

With ATGACGCGTTTTGCTAAAT, the binding signal is 0.302 Ka relative to the best site of the variant.

As for ATGAGGCGTTTTGCTAAAT, the binding signal was 0.475 Ka relative to the best site of the variant.

In the case of ATGGCCCGTTTTGCTAAAT, the binding signal is 0.382 Ka relative to the best site of the variant.

Take ATGAGCCGTTTTGCTAAAT: the binding signal is 0.448 Ka relative to the best site of the variant.

As for ATGTTTCGTTTTGCTAAAT, the binding signal was 0.539 Ka relative to the best site of the variant.

Regarding ATGTGGCGTTTTGCTAAAT, the binding signal is 0.493 Ka relative to the best site of the variant.

ATGGTACGTTTTGCTAAAT: the binding signal is 0.39 Ka relative to the best site of the variant.

Take ATGGACCGTTTTGCTAAAT: the binding signal is 1 Ka relative to the best site of the variant.

With ATGTATCGTTTTGCTAAAT, the binding signal is 0.432 Ka relative to the best site of the variant.

For the sequence ATGTGACGTTTTGCTAAAT, the binding signal is 0.413 Ka relative to the best site of the variant.

Turning to ATGAAGCGTTTTGCTAAAT, the binding signal is 0.338 Ka relative to the best site of the variant.

ATGATGCGTTTTGCTAAAT: the binding signal was 0.404 Ka relative to the best site of the variant.

With ATGGAACGTTTTGCTAAAT, the binding signal is 0.432 Ka relative to the best site of the variant.

As to ATGCCACGTTTTGCTAAAT, the binding signal is 0.497 Ka relative to the best site of the variant.

Consider ATGCGGCGTTTTGCTAAAT, for which the binding signal was 0.501 Ka relative to the best site of the variant.

With ATGAGTCGTTTTGCTAAAT, the binding signal is 0.446 Ka relative to the best site of the variant.

For ATGGCTCGTTTTGCTAAAT, the binding signal is 0.362 Ka relative to the best site of the variant.

Take ATGGTCCGTTTTGCTAAAT: the binding signal is 0.442 Ka relative to the best site of the variant.

For ATGATTCGTTTTGCTAAAT, the binding signal is 0.453 Ka relative to the best site of the variant.

On to ATGCACCGTTTTGCTAAAT, for which the binding signal was 0.449 Ka relative to the best site of the variant.

Consider ATGCGTCGTTTTGCTAAAT, for which the binding signal is 0.435 Ka relative to the best site of the variant.

For ATGAACCGTTTTGCTAAAT, the binding signal is 0.379 Ka relative to the best site of the variant.

In the case of ATGCGACGTTTTGCTAAAT, the binding signal was 0.589 Ka relative to the best site of the variant.

In the case of ATGTCCCGTTTTGCTAAAT, the binding signal was 0.399 Ka relative to the best site of the variant.

Regarding ATGACTCGTTTTGCTAAAT, the binding signal was 0.382 Ka relative to the best site of the variant.

Regarding ATGTGTCGTTTTGCTAAAT, the binding signal is 0.424 Ka relative to the best site of the variant.

Take ATGCTCCGTTTTGCTAAAT: the binding signal is 0.445 Ka relative to the best site of the variant.

Take ATGGGCCGTTTTGCTAAAT: the binding signal was 0.368 Ka relative to the best site of the variant.

Consider ATGGGTCGTTTTGCTAAAT, for which the binding signal is 0.334 Ka relative to the best site of the variant.

In the case of ATGCAACGTTTTGCTAAAT, the binding signal is 0.501 Ka relative to the best site of the variant.
